In PubChem BioAssay (NCATS):
Where “and” joins values, the source holds several entries; their conditions need not be identical. Equal values may be shown once. Records with an inconclusive call do not appear. Calls of active or inactive are those of the source. Unless noted, the call rests on the fitted dose curve; in most records, active means well fitted curve in the direction sought with a large enough effect; inconclusive means small, poorly fitted or top-dose-only effect, or another doubt; inactive means no such curve, though single readings can be large; an effect the other way counts as inactive or inconclusive.

Experiments:
[1] = biological target: Glucocorticoid receptor (Homo sapiens) (UniProt P04150); experiment: qHTS assay for small molecule agonists of glucocorticoid receptor signaling (AID 588532; active means well fitted curve in the direction sought with a large enough effect in the signal ratio, with a control signal flat; the % refers to the signal ratio;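 further: 100% = dexamethasone at 0.1 µM and 0% = DMSO only wells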); conditions: HeLa MMTV-bla, beta-lactamase ratio, agonist, 18 h; stronger effect = higher value; percent of dexamethasone control, DMSO zero
Chain of Glucocorticoid receptor (Homo sapiens) (P04150 whole entry, looked up): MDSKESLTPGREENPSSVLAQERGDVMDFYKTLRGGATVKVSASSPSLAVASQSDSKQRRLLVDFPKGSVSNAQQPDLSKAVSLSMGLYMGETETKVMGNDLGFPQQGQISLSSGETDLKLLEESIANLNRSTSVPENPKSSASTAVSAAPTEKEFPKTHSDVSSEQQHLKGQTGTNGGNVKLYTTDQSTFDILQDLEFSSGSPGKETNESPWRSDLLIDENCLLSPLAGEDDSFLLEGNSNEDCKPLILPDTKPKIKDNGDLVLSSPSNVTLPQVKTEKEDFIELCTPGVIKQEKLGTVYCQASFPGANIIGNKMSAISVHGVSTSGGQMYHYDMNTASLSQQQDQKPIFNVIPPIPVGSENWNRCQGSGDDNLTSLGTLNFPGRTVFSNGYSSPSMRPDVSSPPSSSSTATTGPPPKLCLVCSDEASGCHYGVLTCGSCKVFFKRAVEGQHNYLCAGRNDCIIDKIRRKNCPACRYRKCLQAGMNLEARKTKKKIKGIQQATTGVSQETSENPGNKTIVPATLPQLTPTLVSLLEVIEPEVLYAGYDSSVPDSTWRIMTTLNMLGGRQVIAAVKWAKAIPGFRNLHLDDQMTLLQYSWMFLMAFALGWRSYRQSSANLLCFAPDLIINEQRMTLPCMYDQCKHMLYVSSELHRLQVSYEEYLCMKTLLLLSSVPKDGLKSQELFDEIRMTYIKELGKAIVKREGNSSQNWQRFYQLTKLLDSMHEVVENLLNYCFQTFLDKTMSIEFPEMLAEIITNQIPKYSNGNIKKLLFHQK
How it was run: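 Using MMTV-bla HeLa cells in medium with 1% stripped FBS and 25 mM HEPES, compounds were titrated and incubated overnight-length (18 h). Beta-lactamase cleavage of CCF4 was quantified by dual-emission fluorescence.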

[2] = biological target: Glucocorticoid receptor (Homo sapiens) (UniProt P04150); experiment: qHTS assay for small molecule antagonists of glucocorticoid receptor signaling (AID 588533; active means well fitted inhibition curve with a large enough effect in the signal ratio, with a control signal flat, not every such curve was filed as active; the % refers to the signal ratio;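 further: cells stimulated with 2 nM dexamethasone as agonist; on the % scale 0 is the no-effect control and ±100 the full control effect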); conditions: HeLa MMTV-bla, GRE beta-lactamase ratio, antagonist mode, 18 h; series mostly up to 76.8 µM
How it was run: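 Antagonist-mode qHTS: compound titrations added to GRE-bla HeLa cells, then dexamethasone 2 nM final; 18 h, 37 C. CCF4 FRET fluorescence normalized to dexamethasone and DMSO; IC50 from Hill fit.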

[3] = biological target: Peroxisome proliferator-activated receptor gamma (Homo sapiens) (UniProt P37231); experiment: qHTS assay for small molecule agonists of peroxisome proliferator-activated receptor gamma signaling (AID 588536; active means well fitted curve in the direction sought with a large enough effect in the signal ratio, with a control signal flat, not every such curve was filed as active; the % refers to the signal ratio;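 further: 0% = DMSO basal wells and 100% = rosiglitazone at 2 µM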); conditions: HEK293 PPARg-UAS-bla, beta-lactamase ratio, 16 h, percent of rosiglitazone response, DMSO as zero; series mostly up to 76.7 µM
Chain of Peroxisome proliferator-activated receptor gamma (Homo sapiens) (P37231 whole entry, looked up): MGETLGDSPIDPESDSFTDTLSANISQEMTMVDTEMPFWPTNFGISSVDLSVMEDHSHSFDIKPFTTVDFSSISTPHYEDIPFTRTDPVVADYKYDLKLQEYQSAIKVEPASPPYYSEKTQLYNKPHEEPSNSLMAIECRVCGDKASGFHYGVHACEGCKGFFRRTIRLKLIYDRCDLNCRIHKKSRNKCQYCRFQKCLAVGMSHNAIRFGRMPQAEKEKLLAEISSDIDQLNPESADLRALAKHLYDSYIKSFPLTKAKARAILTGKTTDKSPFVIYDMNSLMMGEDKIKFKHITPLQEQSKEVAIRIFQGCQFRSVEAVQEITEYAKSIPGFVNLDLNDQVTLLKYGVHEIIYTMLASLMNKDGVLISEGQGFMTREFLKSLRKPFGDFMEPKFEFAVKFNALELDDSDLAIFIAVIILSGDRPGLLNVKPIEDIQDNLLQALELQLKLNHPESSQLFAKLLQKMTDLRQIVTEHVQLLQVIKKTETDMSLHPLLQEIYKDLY
How it was run: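 Beta-lactamase reporter read-out: CCF4 fluorescence (ex 405, em 460/530 nm) after 2 h at RT. HEK293 GeneBLAzer cells were treated for 16 h at 37 C. Hill fits gave EC50 and efficacy versus 2 uM rosiglitazone (100%) and DMSO (0%).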

[4] = biological target: Peroxisome proliferator-activated receptor gamma (Homo sapiens) (UniProt P37231); experiment: qHTS assay for small molecule antagonists of peroxisome proliferator-activated receptor gamma signaling (AID 588537; active means well fitted inhibition curve with a large enough effect in the signal ratio, with a control signal flat, not every such curve was filed as active; the % refers to the signal ratio; further: potency means the concentration at half of the fitted maximal effect); conditions: HEK293 PPARg-UAS-bla, beta-lactamase ratio, antagonist mode; series mostly up to 76.8 µM
How it was run: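 Antagonist-mode β-lactamase reporter screen run as a titration series. HEK293 PPARγ-UAS-bla cells are stimulated with rosiglitazone (50 nM final) for 16 h, then CCF4 is read at 460/530 nm. Data are scaled between DMSO and rosiglitazone and fitted to the Hill equation.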

[5] = biological target: Vitamin D3 receptor (Homo sapiens) (UniProt P11473); experiment: qHTS assay for small molecule antagonists of vitamin D receptor signaling (AID 588541; calls by dose curve;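 further: receptor activated by calcitriol during compound treatment; on the % scale 0 is the no-effect control and ±100 the full control effect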); conditions: HEK293T VDR-UAS-bla, beta-lactamase ratio, antagonist mode; series mostly up to 76.7 µM
Chain of Vitamin D3 receptor (Homo sapiens) (P11473 whole entry, looked up): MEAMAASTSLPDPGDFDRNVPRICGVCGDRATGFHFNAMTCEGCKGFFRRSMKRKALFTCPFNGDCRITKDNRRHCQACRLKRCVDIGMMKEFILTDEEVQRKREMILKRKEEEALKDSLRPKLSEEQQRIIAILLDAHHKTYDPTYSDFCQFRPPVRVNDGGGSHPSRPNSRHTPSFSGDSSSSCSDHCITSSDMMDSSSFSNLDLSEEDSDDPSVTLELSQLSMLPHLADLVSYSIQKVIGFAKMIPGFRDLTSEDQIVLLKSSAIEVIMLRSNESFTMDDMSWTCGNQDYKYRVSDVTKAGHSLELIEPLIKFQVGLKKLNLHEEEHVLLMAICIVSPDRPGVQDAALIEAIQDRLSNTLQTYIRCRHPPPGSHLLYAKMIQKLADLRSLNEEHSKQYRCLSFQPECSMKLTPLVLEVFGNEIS
How it was run: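 Antagonist-mode beta-lactamase reporter assay: HEK293T VDR-UAS-bla cells were exposed to titrated compound alongside 1-alpha,25-dihydroxyvitamin D3 at 3 nM final for 16 h. Values were normalized to the 50 nM agonist control and DMSO basal, with IC50 and efficacy from Hill equation fits.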

[6] = biological target: Vitamin D3 receptor (Homo sapiens) (UniProt P11473); experiment: qHTS assay for small molecule agonists of vitamin D receptor signaling (AID 588543; calls by dose curve;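 further: 0% = DMSO basal and 100% = reference agonist control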); conditions: HEK293T VDR-UAS-bla, beta-lactamase ratio, 16 h; series mostly up to 76.8 µM
How it was run: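 qHTS in agonist mode: compound titrations stimulate a VDR-driven β-lactamase reporter in HEK293T cells over 16 h at 37 °C. Response normalized to 50 nM 1α,25-dihydroxyvitamin D3 = 100%, DMSO = 0%; Hill fitting gives EC50 and maximal response.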

[7] = qHTS assay for small molecule agonists of retinoid X receptor alpha signaling (AID 588544); conditions: HEK293T RXRa-UAS-bla, beta-lactamase reporter, 18 h; 530 nm emission
[8] = biological target: Thyroid hormone receptor beta (Homo sapiens) (UniProt P10828); experiment: qHTS assay for small molecule agonists of thyroid hormone receptor beta signaling (AID 588545; calls by dose curve;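 further: 0% = DMSO only and 100% = 10 nM T3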); conditions: TR-UAS-bla GripTite HEK 293, beta-lactamase ratio, agonist mode, 18 h, percent of T3 response, DMSO as zero; series mostly up to 76.7 µM
How it was run: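 Efficacy and EC50 values derive from Hill fits of qHTS titration data, normalized to 10 nM T3 and DMSO-only wells. HEK 293 reporter cells were stimulated for 18 hrs at 37 C, with beta-lactamase activity measured by CCF4 fluorescence.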

[9] = qHTS assay for small molecule antagonists of retinoid X receptor alpha signaling (AID 588546; active means well fitted inhibition curve with a large enough effect in the signal ratio, with a control signal flat, not every such curve was filed as active; the % refers to the signal ratio;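 further: cells stimulated with 9-cis-retinoic acid as agonist; on the % scale 0 is the no-effect control and ±100 the full control effect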); conditions: HEK293T RXRa-UAS-bla, beta-lactamase ratio, antagonist mode; measured here: W530 green channel, cytotoxicity proxy
How it was run: (§1)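 Beta-lactamase reporter inhibition, read as CCF4 fluorescence ratio (ex 405, em 460/530 nm) after 2 h at RT. HEK293T UAS-bla cells, 2500/well, were stimulated with 9-cis-RA at 500 or 100 nM final alongside test compound for 18 h at 37 C.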

[10] = biological target: Retinoic acid receptor RXR-alpha (Homo sapiens) (UniProt P19793); experiment: as above; conditions: HEK293T RXRa-UAS-bla, beta-lactamase ratio, antagonist mode
Chain of Retinoic acid receptor RXR-alpha (Homo sapiens) (P19793 whole entry, looked up): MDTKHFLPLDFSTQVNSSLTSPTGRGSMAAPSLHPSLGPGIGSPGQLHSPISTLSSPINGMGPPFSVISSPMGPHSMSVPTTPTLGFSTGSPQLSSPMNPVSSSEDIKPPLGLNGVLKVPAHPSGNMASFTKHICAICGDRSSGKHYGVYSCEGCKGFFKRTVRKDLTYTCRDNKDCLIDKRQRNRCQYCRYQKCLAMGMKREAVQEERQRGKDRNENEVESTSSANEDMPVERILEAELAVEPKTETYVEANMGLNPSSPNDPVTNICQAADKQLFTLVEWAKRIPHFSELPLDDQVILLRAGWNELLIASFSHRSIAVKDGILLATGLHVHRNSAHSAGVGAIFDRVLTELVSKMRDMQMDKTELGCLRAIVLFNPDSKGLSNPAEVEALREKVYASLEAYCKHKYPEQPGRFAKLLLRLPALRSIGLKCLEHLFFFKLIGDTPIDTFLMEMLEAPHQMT
How it was run: as §1

[11] = biological target: Thyroid hormone receptor beta (Homo sapiens) (UniProt P10828); experiment: qHTS assay for small molecule antagonists of thyroid hormone receptor beta signaling (AID 588547; active means well fitted inhibition curve with a large enough effect in the signal ratio, with a control signal flat, not every such curve was filed as active; the % refers to the signal ratio;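 further: cells stimulated with 0.4 nM T3 agonist during compound exposure; on the % scale 0 is the no-effect control and ±100 the full control effect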); conditions: TR-UAS-bla HEK293, beta-lactamase ratio, antagonist mode, 18 h
How it was run: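 Inhibition of T3-driven (0.4nM final) beta-lactamase reporter activity was measured over 0.59 nM to 92 uM compound after 18 h at 37 C. The cells were GripTite HEK293 TR-UAS-bla in charcoal/dextran-stripped serum, with CCF4 ratio read-out and IC50 from Hill fits.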

[12] = biological target: Voltage-gated inwardly rectifying potassium channel KCNH2 (Homo sapiens) (UniProt Q12809); experiment: qHTS Assay for Small Molecule Inhibitors of the Human hERG Channel Activity (AID 588834); conditions: U2OS BacMam hERG, FluxOR thallium flux fluorescence; series mostly up to 46.1 µM;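 further: lower thallium flux fluorescence means stronger hERG block; nearly all actives have a fitted effect of over 50% in size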; further: potency means the concentration at half of the fitted maximal effect
Chain of Voltage-gated inwardly rectifying potassium channel KCNH2 (Homo sapiens) (Q12809 whole entry, looked up): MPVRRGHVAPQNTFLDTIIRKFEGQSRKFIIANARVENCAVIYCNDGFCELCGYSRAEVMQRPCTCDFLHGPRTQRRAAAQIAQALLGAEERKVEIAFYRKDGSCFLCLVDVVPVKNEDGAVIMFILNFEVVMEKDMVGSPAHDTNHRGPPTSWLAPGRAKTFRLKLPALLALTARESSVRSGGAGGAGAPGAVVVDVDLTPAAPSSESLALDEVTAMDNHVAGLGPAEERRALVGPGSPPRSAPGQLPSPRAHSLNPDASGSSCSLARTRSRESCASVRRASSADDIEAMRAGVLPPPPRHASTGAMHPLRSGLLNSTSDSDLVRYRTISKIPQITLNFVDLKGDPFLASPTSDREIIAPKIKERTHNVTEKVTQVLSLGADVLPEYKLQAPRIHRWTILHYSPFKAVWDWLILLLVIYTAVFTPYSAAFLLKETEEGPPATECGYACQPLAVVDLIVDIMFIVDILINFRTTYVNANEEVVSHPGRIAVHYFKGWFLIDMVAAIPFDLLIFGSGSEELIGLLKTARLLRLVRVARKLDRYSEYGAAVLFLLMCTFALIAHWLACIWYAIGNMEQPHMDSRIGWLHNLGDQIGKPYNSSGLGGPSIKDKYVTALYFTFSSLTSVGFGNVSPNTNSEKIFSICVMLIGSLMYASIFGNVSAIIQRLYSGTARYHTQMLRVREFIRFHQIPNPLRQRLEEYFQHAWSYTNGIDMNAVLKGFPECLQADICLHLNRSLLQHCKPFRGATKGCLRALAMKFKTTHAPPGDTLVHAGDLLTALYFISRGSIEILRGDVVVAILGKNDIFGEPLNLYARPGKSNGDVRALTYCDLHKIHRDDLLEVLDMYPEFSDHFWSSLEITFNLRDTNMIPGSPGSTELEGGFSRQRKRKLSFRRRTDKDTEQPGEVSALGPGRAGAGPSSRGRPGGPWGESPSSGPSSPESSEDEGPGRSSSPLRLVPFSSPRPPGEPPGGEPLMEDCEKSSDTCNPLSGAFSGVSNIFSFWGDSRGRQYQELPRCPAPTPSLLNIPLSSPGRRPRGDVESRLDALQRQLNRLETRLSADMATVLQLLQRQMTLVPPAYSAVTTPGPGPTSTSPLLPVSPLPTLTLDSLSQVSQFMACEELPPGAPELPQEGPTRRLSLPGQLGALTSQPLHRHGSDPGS
How it was run: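 Cells were infected with hERG-BacMam virus for 4 hrs at room temperature, grown overnight, then seeded at 2000/well. After dye loading and roughly 10 min compound treatment, thallium influx was triggered and fluorescence recorded.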

[13] = biological target: Luciferin 4-monooxygenase (Photinus pyralis) (UniProt P08659); experiment: Biochemical firefly luciferase enzyme assay for NPC (AID 624030);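 further: purified P. pyralis luciferase at 10 nM with luciferin and ATP substrate; 0% = DMSO and -100% = full luciferase inhibition by PTC124 control; nearly all actives have a fitted effect of over 70% in size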; conditions: purified P. pyralis luciferase, luminescence, 5 min; series mostly up to 58.6 µM
Chain of Luciferin 4-monooxygenase (Photinus pyralis) (P08659 whole entry, looked up): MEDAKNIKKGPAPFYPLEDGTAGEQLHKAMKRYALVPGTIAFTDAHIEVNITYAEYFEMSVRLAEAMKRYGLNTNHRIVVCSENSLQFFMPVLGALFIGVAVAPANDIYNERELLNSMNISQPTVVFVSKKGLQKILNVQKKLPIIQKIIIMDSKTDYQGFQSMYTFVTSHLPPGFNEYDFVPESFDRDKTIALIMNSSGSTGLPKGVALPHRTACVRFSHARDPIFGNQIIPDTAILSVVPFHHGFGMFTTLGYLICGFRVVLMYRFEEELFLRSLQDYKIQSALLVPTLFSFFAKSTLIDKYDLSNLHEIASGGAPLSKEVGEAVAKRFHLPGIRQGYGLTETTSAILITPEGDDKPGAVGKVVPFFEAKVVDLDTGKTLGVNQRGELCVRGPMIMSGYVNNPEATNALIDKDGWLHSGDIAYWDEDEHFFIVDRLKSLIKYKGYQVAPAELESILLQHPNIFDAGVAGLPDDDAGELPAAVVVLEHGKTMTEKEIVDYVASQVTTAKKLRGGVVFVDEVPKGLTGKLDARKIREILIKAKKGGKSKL
How it was run: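 Direct inhibition of firefly luciferase enzyme (10 nM final, 50 mM Tris Acetate) assessed by luminescence within 5 minutes. Percent activity scaled between DMSO and PTC124 positive control, with concentration-effect curves classified by fit quality and response.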

[14] = S16 Schwann cell viability assay (CellTiter-Glo assay) (AID 624031); conditions: S16 rat Schwann cells viability, 24 h; series mostly up to 57.5 µM;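 further: native untransfected S16 rat Schwann cells; plate controls were DMSO-treated cells for no effect and cell-free wells for full effect; nearly all actives have a fitted effect of over 70% in size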
How it was run: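 Counter-screen for cytotoxicity: parental S16 rat Schwann cells lacking the PMP22 reporters, treated 24 h with compound, viability from cellular ATP by CellTiter-Glo luminescence, normalized to DMSO (0%) and no-cell wells.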

[15] = S16 Schwann cell PMP22 intronic element firefly luciferase assay (AID 624032); conditions: S16 rat Schwann cells, PMP22 element FLuc, 24 h; series mostly up to 57.5 µM;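 further: plate controls were DMSO for no effect and PTC124 positive control mean for full effect; nearly all actives have a fitted effect of over 30% in size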
How it was run: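 Luciferase reporter of PMP22 intronic-element expression in stably transfected S16 rat Schwann cells, read by ONE-Glo luminescence after 24 h compound exposure at 37 C. Activity scaled between DMSO (0%) and positive-control PTC124; concentration-effect curves quality-classified.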

[16] = S16 Schwann cell PMP22 intronic element beta-lactamase assay (AID 624044; calls by dose curve;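 further: 0% = DMSO and -100% = potassium clavulanate positive control; nearly all actives have a fitted effect of over 15% in size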); conditions: S16 rat Schwann cells, PMP22 element beta-lactamase FRET, 24 h; series mostly up to 38.3 µM
How it was run: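 Beta-lactamase reporter under a PMP22 intronic regulatory element in stable S16 rat Schwann cells; 24 h compound exposure. 460 nm blue signal normalized between DMSO (0%) and potassium clavulanate, with 535 nm FRET tracking viability; curves classed by r2 and response.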

[17] = biological target: Glutaminase kidney isoform, mitochondrial (Homo sapiens) (UniProt O94925); experiment: qHTS for Inhibitors of Glutaminase (GLS): LOPAC Validation (AID 624146); conditions: glutaminase enzyme activity inhibition; series mostly up to 46.1 µM;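 further: glutamate product detected by oxidase and peroxidase coupled Amplex red fluorescence gain; on the % scale 0 is the no-effect control and ±100 the full control effect; nearly all actives have a fitted effect of over 60% in size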
Chain of Glutaminase kidney isoform, mitochondrial (Homo sapiens) (O94925 whole entry, looked up, canonical isoform): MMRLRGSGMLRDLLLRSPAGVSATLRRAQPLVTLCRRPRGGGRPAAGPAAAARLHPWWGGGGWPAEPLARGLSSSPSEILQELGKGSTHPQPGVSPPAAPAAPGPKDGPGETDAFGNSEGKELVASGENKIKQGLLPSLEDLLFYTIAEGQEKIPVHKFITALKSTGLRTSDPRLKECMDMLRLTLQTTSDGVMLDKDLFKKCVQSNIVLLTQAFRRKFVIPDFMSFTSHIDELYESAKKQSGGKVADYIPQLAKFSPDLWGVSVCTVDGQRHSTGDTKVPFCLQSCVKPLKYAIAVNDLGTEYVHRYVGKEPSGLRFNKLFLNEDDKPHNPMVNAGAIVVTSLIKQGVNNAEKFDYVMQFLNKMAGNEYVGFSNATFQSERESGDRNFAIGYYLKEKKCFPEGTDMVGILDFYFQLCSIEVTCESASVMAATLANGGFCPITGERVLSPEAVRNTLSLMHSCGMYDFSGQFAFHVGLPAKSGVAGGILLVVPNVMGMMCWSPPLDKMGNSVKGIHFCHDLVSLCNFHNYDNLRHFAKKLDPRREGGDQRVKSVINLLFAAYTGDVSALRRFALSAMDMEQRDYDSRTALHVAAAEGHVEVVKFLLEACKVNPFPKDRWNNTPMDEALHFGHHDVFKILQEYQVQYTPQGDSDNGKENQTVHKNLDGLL
How it was run: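 Enzyme dispensed in phosphate buffer (45 mM, pH 8.2, 0.02% Tween-20), compounds pinned in, then 1 mM L-glutamine solution and the glutamate oxidase–HRP–Amplex Red mix added; fluorescence read immediately and again after 30 min at room temperature.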

[18] = qHTS assay for small molecule antagonists of peroxisome proliferator-activated receptor delta signaling (AID 588535; active means well fitted inhibition curve with a large enough effect in the signal ratio, with a control signal flat, not every such curve was filed as active; the % refers to the signal ratio;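 on max response: cells co-treated with a PPAR-delta agonist as stimulator during compound exposure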); conditions: HEK293T PPARd-UAS-bla, beta-lactamase FRET ratio, 18 h; 460 nm channel
How it was run: (§2)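 Titrations were run on PPAR-delta-UAS-bla HEK293T cells in charcoal/dextran-stripped serum, incubated 18 h at 37 C. CCF4 fluorescence (460/530 nm) after 2 h RT; Hill equation yields IC50 and maximal response.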

[19] = biological target: Peroxisome proliferator-activated receptor delta (Homo sapiens) (UniProt Q03181); experiment: as above; conditions: HEK293T PPARd-UAS-bla, beta-lactamase FRET ratio, 18 h; series mostly up to 76.7 µM
Chain of Peroxisome proliferator-activated receptor delta (Homo sapiens) (Q03181 whole entry, looked up): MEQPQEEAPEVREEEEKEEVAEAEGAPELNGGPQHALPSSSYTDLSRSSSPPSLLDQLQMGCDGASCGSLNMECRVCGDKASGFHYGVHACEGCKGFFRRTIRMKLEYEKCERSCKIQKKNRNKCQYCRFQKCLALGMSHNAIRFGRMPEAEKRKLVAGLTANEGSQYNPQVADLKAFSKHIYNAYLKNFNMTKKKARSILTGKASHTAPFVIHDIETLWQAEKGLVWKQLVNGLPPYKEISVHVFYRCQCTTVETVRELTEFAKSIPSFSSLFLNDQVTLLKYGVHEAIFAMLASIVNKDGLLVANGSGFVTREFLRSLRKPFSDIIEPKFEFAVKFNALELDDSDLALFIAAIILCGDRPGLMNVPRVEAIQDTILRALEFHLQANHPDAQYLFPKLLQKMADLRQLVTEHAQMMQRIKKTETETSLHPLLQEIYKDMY
How it was run: as §2

[20] = biological target: Bile acid receptor (Homo sapiens) (UniProt Q96RI1); experiment: qHTS assay for small molecule antagonists of farnesoid X receptor signaling (AID 588526; calls by dose curve; further: on the % scale 0 is the no-effect control and ±100 the full control effect); conditions: HEK293T FXR-UAS-bla, beta-lactamase ratio, antagonist mode; series mostly up to 76.7 µM
How it was run: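 Beta-lactamase reporter antagonist mode: HEK293T FXR-UAS-bla cells, titrated compound, CDCA stimulation, 16 h 37 C, CCF4 dye 2 h RT. Data normalized to CDCA 50 uM and DMSO; Hill-fit IC50.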

NCCS(=O)(=O)O
-14.9%: max response [7]
-6.13%: max response [9]
inactive: activation [1] 1.42% | Potency [2] | outcome [3] | Potency [4] | outcome [5] | outcome [6] | outcome [8] | max response [10] -0.744% | activity change % (negative = inhibition) [11] -15.9% | Potency [12] | Potency [13] | Potency [14] | Potency [15] | Potency [16] | Potency [17]

CN(Cc1cnc2nc(N)nc(N)c2n1)c1ccc(C(=O)N[C@@H](CCC(=O)O)C(=O)O)cc1
inactive: outcome [8] | activity change % (negative = inhibition) [11] -21.4% | Potency [12] | Potency [13] | Potency [14] | Potency [15] | Potency [17]
active: Potency [4] 447 nM

Nc1ccn([C@H]2CC[C@@H](CO)O2)c(=O)n1
-7.85% and -11%: max response [7]
inactive: outcome [19] | outcome [3] | Potency [4] | outcome [8] | max response [10] -7.58% and 1.21% | activity change % (negative = inhibition) [11] 1.36% and 5.95% | Potency [12] | Potency [13] | Potency [17]
-1.8% and -6%: max response [9]
-2.4% and 34.8%: max response [18]

Clc1ccc(C(c2ccccc2Cl)C(Cl)Cl)cc1 (stereo not drawn)
active: Potency [12] 31.6 µM and 10 µM and 5.62 µM
inactive: activation [1] -3.98% | outcome [19] | outcome [8] | activity change % (negative = inhibition) [11] -34.3% | Potency [13] | Potency [17]
-16.9%: max response [18]

CC#C[C@]1(O)CC[C@H]2[C@@H]3CCC4=CC(=O)CCC4=C3[C@@H](c3ccc(N(C)C)cc3)C[C@@]21C
inactive: activation [1] -13.5% | outcome [8] | Potency [13] | Potency [14] | Potency [16]

COc1ccc2c(c1)c(CC(=O)O)c(C)n2C(=O)c1ccc(Cl)cc1
inactive: activation [1] -6.76% | Potency [2] | outcome [8] | Potency [12] | Potency [13] | Potency [17]

NS(=O)(=O)c1cc2c(cc1Cl)NCNS2(=O)=O
inactive: Potency [20] | activation [1] -0.573% | Potency [2] | outcome [3] | Potency [4] | outcome [5] | outcome [6] | outcome [8] | max response [10] 11.3% and 4.53% | activity change % (negative = inhibition) [11] -1.87% and 13.1% | Potency [12] | Potency [13] | Potency [15] | Potency [17]
1.78% and -10.2%: max response [7]
-4.08% and -3.49%: max response [9]

COc1ccccc1OCC(O)CN1CCN(CC(=O)Nc2c(C)cccc2C)CC1 (stereo not drawn)
inactive: Potency [12] | Potency [13] | Potency [14] | Potency [15] | Potency [16] | Potency [17]
